# Source: PubChem BioAssay
# Calls of active or inactive are those of the source.
# How the values were obtained:
# [1] = binders of probe aFSTL3 on microarray, primary screen, stem cell growth factor project, biochemical, small-molecule microarray, fluorescence 635/667 (AID 1064); details: higher = more signal;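 also: measures binding of the biotinylated anti-FSTL3 antibody to printed compounds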
# [2] = binders from COS7 lysate, DM2A8 probe, primary screen, torsin A project, cell lysate, small-molecule microarray, fluorescence 635/667 (AID 1065); details: higher = more signal, COS7 lysate expressing mutant human TOR1A
# [3] = binders of probe aFGF2 on microarray, primary screen, stem cell growth factor project, biochemical, small-molecule microarray, fluorescence 635/667 (AID 1067); details: higher = more signal;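 also: measures binding of biotinylated aFGF2 protein to printed compounds on slides; z-score merges feature fluorescence and signal-to-noise across triplicate slides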
# [4] = binders of probe aFGF10 on microarray, primary screen, stem cell growth factor project, biochemical, small-molecule microarray, fluorescence 635/667 (AID 1071); details: higher = more signal;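 also: score merges 667 nm spot intensity and signal to noise from triplicate slides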
# [5] = target: Neurogenic locus notch homolog protein 2 (Homo sapiens) (UniProt Q04721); assay: Notch2 binders on small-molecule microarrays, primary screen, biochemical, small-molecule microarray, 635 nm fluorescence, stem cell growth factors (AID 1073); details: Notch2 binding, higher = more signal
# [6] = target: Pro-neuregulin-1, membrane-bound isoform (Homo sapiens) (UniProt Q02297); assay: NRG1 binders on small-molecule microarrays, primary screen, psychiatric disease protein project, biochemical, small-molecule microarray, fluorescence 635/667 (AID 1075); details: NRG1 binding, 635 nm fluorescence, higher = more signal;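 also: score combines 667 nm spot fluorescence with signal to noise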
# [7] = system: Neuregulin-1 EGF-like domain; assay: binders of neuregulin-1 EGF-like domain, primary screen, biochemical, small-molecule microarray, 635 nm fluorescence (AID 1081); details: small-molecule microarray binding, higher = more signal;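 also: binding of the protein to compounds printed on small-molecule microarray slides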
# [8] = FRG1 promoter luciferase signal modulators, primary screen, FRG1 inhibition for FSHD, cell-based, C2C12 myotubes, firefly/Renilla luciferase, luminescence (AID 1084); details: higher = more signal, called active from +8 up or from −8 down
# [9] = binders of probe aFST on microarray, primary screen, stem cell growth factor project, biochemical, small-molecule microarray, fluorescence 635/667 (AID 1086); details: higher = more signal;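 also: score merges 667 nm fluorescence with signal-to-noise of each printed compound spot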
# [10] = binders of probe aHhip on microarray, primary screen, stem cell growth factor project, biochemical, small-molecule microarray, fluorescence 635/667 (AID 1087); details: higher = more signal;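 also: score merges spot fluorescence at 667nm with spot signal to noise ratio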
# [11] = system: PRMT1 (protein arginine N-methyltransferase 1); assay: PRMT1 binders on small-molecule microarrays, primary screen, biochemical, small-molecule microarray, 635 nm fluorescence (AID 1088); details: small-molecule microarray binding, higher = more signal;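 also: binding of Prmt1 protein to compounds spotted on small-molecule microarray slides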
# [12] = yeast growth modulation, basal conditions, primary screen, YJM789 clinical isolate, OD600, 24 h (AID 1089);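 also: growth of clinical yeast isolate S. cerevisiae YJM 789 seeded 1000 cells per well; test concentration not given here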; details: S. cerevisiae YJM789 growth, higher = more signal, called active from +8 up or from −8 down
# [13] = fission yeast growth modulation, primary screen, strain 972, OD600, 24 h, no modulator (AID 1090);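 also: basal condition with compound alone and no growth modifier present; test concentration not given here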; details: S. pombe 972 growth, higher = more signal, called active from +8 up or from −8 down
# [14] = S. cerevisiae growth modulation with rapamycin, primary screen, strain BY4716, OD600, 96 h (AID 1091); details: higher = more signal, called active from +8 up or from −8 down; also: test concentration not given here
# [15] = target: Torsin-1A-interacting protein 2 (Homo sapiens) (UniProt Q8NFQ8); assay: LULL1 binders on small-molecule microarray, primary screen, cell lysate, human LULL1 lysate, 635/667 nm fluorescence (AID 1092); details: hLULL1 lysate binding, 635 nm fluorescence, higher = more signal;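 also: probe is lysate of COS7 cells overexpressing human LULL1; score merges per-feature 667 nm fluorescence with signal-to-noise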
# [16] = E. coli growth modulation, two-sided OD650, primary screen, E. coli filamentation project, strain DRC41, 24 h (AID 1093); details: OD650, 24 h, higher = more signal, called active from +8 up or from −8 down;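 also: MC1000 strain lacking acrAB efflux and sulA so SOS filamentation is blocked; test concentration not given here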
# [17] = small-molecule microarray binders of probe aLefty2, primary screen, biochemical, biotinylated probe, 635/667 nm fluorescence (AID 1094); details: higher = more signal;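 also: score merges spot fluorescence near 667 nm with spot signal-to-noise ratio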
# [18] = system: Noggin (protein binding on small-molecule microarray); assay: Noggin binders on small-molecule microarray, primary screen, biochemical, 635/667 nm fluorescence (AID 1095); details: 635 nm fluorescence, higher = more signal;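 also: score merges 667 nm feature fluorescence with signal to noise over triplicate slides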
# [19] = target: Neurogenic locus notch homolog protein 3 (Homo sapiens) (UniProt Q9UM47); assay: NOTCH3 binders on small-molecule microarray, primary screen, biochemical, 635/667 nm fluorescence (AID 1096); details: NOTCH3 binding, 635 nm fluorescence, higher = more signal
# [20] = small-molecule microarray binders of probe aEGFR, primary screen, biochemical, biotinylated probe, 635/667 nm fluorescence (AID 1097); details: higher = more signal;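 also: probe is a biotinylated anti-EGFR antibody binding compounds printed on slides; score combines fluorescence near 667 nm and signal to noise of each spot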
# Sequence of Neurogenic locus notch homolog protein 2 (Homo sapiens) (Q04721 whole entry, looked up, canonical isoform): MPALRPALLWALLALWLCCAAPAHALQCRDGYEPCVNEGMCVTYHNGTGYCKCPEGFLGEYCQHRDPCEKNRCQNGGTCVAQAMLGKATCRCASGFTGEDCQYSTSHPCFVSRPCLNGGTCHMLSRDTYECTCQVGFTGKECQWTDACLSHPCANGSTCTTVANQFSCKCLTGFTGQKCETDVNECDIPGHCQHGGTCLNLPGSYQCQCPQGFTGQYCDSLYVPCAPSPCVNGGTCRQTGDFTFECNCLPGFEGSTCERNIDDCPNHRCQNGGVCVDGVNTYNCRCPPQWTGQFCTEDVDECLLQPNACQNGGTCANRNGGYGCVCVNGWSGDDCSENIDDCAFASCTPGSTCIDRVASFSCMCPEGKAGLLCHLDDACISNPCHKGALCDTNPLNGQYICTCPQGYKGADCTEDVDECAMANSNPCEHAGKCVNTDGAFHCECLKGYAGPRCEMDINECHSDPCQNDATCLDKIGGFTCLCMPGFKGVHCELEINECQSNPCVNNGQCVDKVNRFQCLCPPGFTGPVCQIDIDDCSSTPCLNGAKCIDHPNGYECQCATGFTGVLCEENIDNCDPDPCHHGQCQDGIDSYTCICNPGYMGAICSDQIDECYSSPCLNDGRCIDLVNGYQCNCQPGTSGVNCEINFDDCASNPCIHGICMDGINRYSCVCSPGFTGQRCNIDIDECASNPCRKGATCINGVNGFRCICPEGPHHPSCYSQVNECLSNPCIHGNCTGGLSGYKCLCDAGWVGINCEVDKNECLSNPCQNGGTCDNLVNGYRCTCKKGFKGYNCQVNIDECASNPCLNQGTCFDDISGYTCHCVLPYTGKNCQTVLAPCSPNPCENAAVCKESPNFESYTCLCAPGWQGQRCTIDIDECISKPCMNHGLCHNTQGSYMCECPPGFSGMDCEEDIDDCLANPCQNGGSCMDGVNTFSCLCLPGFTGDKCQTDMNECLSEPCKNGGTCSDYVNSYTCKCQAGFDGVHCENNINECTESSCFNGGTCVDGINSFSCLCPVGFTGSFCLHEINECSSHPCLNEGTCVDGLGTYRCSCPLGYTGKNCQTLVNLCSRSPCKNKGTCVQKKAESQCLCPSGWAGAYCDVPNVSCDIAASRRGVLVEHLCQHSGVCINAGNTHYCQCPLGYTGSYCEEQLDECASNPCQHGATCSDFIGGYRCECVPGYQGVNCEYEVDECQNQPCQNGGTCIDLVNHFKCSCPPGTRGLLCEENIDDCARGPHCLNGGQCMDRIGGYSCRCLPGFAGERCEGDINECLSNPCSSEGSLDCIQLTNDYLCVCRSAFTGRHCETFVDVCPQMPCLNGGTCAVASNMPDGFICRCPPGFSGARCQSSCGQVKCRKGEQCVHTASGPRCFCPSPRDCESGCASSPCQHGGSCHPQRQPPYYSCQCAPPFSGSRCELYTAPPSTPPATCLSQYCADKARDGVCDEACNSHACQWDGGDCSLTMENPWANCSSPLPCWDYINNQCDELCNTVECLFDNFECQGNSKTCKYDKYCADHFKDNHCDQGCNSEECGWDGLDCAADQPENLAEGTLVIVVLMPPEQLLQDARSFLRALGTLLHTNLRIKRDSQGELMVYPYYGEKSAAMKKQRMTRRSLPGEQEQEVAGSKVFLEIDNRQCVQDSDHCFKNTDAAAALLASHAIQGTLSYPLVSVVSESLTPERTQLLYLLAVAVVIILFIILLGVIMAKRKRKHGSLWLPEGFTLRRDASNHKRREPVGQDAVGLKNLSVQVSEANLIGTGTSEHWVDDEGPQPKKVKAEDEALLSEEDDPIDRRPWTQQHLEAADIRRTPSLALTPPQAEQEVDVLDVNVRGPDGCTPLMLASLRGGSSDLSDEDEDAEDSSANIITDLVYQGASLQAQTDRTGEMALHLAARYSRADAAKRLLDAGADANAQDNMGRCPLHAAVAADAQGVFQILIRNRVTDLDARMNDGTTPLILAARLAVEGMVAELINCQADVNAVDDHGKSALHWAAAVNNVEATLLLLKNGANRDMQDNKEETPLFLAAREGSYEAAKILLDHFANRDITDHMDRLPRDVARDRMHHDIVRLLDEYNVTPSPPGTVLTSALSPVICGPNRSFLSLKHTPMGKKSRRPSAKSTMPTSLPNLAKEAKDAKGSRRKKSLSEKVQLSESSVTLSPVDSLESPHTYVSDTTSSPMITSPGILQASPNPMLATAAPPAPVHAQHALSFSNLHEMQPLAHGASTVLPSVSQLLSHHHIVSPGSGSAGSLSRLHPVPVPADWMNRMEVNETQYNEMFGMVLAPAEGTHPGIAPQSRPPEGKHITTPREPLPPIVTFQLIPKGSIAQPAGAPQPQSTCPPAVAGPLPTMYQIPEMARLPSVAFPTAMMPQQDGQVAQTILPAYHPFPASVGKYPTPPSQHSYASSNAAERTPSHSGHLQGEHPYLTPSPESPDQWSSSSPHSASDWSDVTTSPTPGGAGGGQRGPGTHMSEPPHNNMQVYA
# Sequence of Torsin-1A-interacting protein 2 (Homo sapiens) (Q8NFQ8 whole entry, looked up): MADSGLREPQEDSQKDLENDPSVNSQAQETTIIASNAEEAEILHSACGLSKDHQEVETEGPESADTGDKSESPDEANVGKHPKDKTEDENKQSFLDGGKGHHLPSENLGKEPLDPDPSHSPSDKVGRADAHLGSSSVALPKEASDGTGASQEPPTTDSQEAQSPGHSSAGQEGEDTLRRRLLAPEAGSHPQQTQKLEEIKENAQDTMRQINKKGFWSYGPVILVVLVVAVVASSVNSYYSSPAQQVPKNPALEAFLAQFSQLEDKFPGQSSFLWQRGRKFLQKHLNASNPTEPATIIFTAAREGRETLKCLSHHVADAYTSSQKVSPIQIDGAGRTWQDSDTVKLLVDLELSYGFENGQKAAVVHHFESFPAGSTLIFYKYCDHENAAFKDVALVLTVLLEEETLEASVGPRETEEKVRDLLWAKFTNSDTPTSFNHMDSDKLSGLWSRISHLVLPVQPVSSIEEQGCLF
# Sequence of Pro-neuregulin-1, membrane-bound isoform (Homo sapiens) (Q02297 whole entry, looked up, the tested form may be a part, canonical isoform): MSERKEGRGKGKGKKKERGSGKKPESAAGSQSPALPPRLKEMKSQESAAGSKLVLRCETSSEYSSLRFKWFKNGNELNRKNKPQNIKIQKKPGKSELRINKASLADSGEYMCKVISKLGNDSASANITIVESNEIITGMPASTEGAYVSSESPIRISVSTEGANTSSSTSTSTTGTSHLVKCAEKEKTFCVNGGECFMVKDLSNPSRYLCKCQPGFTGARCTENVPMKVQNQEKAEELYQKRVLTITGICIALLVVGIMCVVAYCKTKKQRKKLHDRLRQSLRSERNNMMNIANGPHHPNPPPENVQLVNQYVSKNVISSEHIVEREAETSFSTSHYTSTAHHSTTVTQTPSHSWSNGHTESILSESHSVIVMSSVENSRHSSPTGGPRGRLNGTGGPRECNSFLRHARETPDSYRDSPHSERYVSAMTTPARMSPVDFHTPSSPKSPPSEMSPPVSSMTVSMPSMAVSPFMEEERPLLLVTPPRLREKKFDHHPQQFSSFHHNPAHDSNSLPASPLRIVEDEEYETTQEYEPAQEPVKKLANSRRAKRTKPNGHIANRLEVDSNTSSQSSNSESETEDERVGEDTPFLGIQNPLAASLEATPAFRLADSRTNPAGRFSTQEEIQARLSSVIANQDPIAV
Structure (SMILES),composite z-score [1],composite z-score [2],composite z-score [3],composite z-score [4],composite z-score [5],composite z-score [6],composite z-score [7],z-score [8],composite z-score [9],composite z-score [10],composite z-score [11],z-score [12],z-score [13],z-score [14],composite z-score [15],z-score [16],composite z-score [17],composite z-score [18],composite z-score [19],composite z-score [20]
COc1ccc([Si](C)(C)[C@H]2[C@H](CCO)O[C@@]3(C(=O)N(Cc4ccccc4)c4ccc(N5C(=O)c6cccc7cccc5c67)cc43)[C@@H]2C)cc1,0.334,-0.173,-0.144,0.0626,-0.0844,0.48,0.836,-1.3 (inactive),-0.268,3.71,0.491,1.05 (inactive),1.11 (inactive),33 (active),1.12,1.97 (inactive),-0.225,-0.453,-0.203,-0.218
COCCCNC(=O)[C@@]1(c2ccc([N+](=O)[O-])cc2)CC(=O)N(C2CCCCC2)[C@@H]1c1ccc(CO)cc1,-1.19,-0.655,-0.248,0.174,-0.243,0.763,1.39,-0.912 (inactive),-0.604,-0.859,0.139,-0.707 (inactive),-0.591 (inactive),-0.432 (inactive),2.04,0.77 (inactive),-0.509,-0.836,-0.193,-0.421
O=C1O[C@@H](c2ccccc2)[C@@H](c2ccccc2)N2[C@@H](c3ccc(O)cc3)[C@]3(C(=O)Nc4ccccc43)[C@@H](C(=O)N3CCN(c4ncccn4)CC3)[C@H]12,0.0022,0.637,0.142,0.0271,-0.486,0.474,1.25,-3.02 (inactive),0.0944,0.0274,1.29,0.2 (inactive),-1.95 (inactive),1.98 (inactive),2.71,3.16 (inactive),-0.12,-0.534,0.079,-0.179
CSCC[C@@H]1NC(=O)CC=C[C@@H](C)COC(=O)[C@H](CCSC)NC(=O)CC=C[C@@H](C)COC1=O,-0.678,1.31,-0.127,0.0086,-0.121,-0.283,-0.26,-0.889 (inactive),-0.15,0.0578,-0.153,-0.981 (inactive),-1.12 (inactive),-1.03 (inactive),-0.452,-0.566 (inactive),-0.137,0.877,-0.35,-0.128
O=C1NC(=O)C2C1C=CC(C(O)C=Cc1ccc([N+](=O)[O-])cc1)N2Nc1ccccn1 (stereo not given),-0.273,0.224,0.102,0.212,1.15,-0.0777,0.966,0.126 (inactive),-0.199,-0.226,0.403,0.459 (inactive),1.31 (inactive),-0.108 (inactive),1.51,-0.298 (inactive),0.0866,0.289,-0.135,-0.094
COC(=O)[C@@]1(Cc2ccc(OC)cc2)[C@H]2c3cc(C(=O)N(C)C)n(CCc4ccc(OC)c(Br)c4)c3C[C@H]2CN1C(=O)c1ccccc1,1.53,0.323,0.544,1.03,1.66,1.77,1.34,-0.151 (inactive),1.95,-0.0489,1.17,0.557 (inactive),0.236 (inactive),2.82 (inactive),3.33,-0.76 (inactive),0.903,-0.54,1.01,0.674
COc1cc2c(cc1OC)CN(C(=O)[C@H]1[C@@H]3C(=O)O[C@@H](c4ccccc4)[C@@H](c4ccccc4)N3[C@@H](c3ccc(O)cc3)[C@]13C(=O)Nc1ccc(C#CC4(O)CCCCCC4)cc13)CC2,1.75,0.457,0.567,1.12,0.685,2.26,1.33,-0.21 (inactive),2.53,2.29,1.41,0.377 (inactive),0.0581 (inactive),0.695 (inactive),3.75,0.206 (inactive),0.675,1.72,0.991,0.221
CO[C@@H]1COC(=O)CC=C[C@H](C)COC(=O)[C@H](Cc2ccccc2)NC(=O)CC=C[C@H]1C,-1.68,1.69,-0.265,-0.416,-1.04,-0.409,0.517,-0.533 (inactive),-0.515,-0.179,1.48,-0.346 (inactive),-0.867 (inactive),-1.61 (inactive),-0.844,-0.0298 (inactive),-0.399,1.6,0.202,-0.0773
CO[C@H]1COC(=O)[C@@H](OCc2ccccc2)C=C[C@H](C)[C@@H](OC)COC(=O)[C@H](OCc2ccccc2)C=C[C@@H]1C,-0.617,-0.144,-0.136,-0.205,-0.893,-0.93,-0.669,-0.23 (inactive),-0.0171,-0.353,-0.374,-2.92 (inactive),-2.88 (inactive),-0.495 (inactive),-0.233,-0.255 (inactive),-0.462,0.816,-0.472,-0.188
CCCNC(=O)[C@@H]1c2ccccc2C(=O)N(C2CCCCC2)[C@H]1c1ccc(CO)cc1,-0.162,0.325,-0.0374,0.549,1.41,1.16,1.29,-0.0971 (inactive),0.56,0.0785,1.53,-0.104 (inactive),1.15 (inactive),1.29 (inactive),3.01,-0.358 (inactive),0.0511,0.771,1.1,0.0634
O=C(CS)NCCCCCCNC(=O)[C@@H]1C[C@@H]2C(=O)N[C@@H](Cc3ccccc3)C(=O)N2[C@@H]1c1ccc(O)cc1,0.0737,1.09,-0.083,0.922,0.412,1.23,1.41,1.21 (inactive),0.245,0.0373,1.53,0.205 (inactive),1.52 (inactive),1.99 (inactive),2.97,0.988 (inactive),-0.0741,0.652,1.16,-0.0271
COc1ccc(CCNC(=O)[C@@]2(c3ccc([N+](=O)[O-])cc3)CC(=O)N(C(C)C)[C@@H]2c2ccc(CO)cc2)cc1,0.988,-0.716,-0.116,-0.94,-1.38,1.57,0.987,-1.39 (inactive),-0.529,-0.265,-0.383,-1.15 (inactive),-1.2 (inactive),-1.1 (inactive),2.99,1.89 (inactive),0.11,-1.2,-0.791,-0.318
